The text below walks through data of PubChem BioAssay (Tox21).

A short description of test [1]: qHTS assay to identify small molecule antagonists of the sonic hedgehog signaling (Shh) pathway (AID 1259369; calls by dose curve; further: nearly all actives have a fitted effect of over 45% in size; further: potency means the concentration at half of the fitted maximal effect). The essentials: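 Conditioned medium drives Shh signalling in 3T3Gli1-Luc cells; compounds in DMSO co-applied, 24hr at 37 C, then luciferase luminescence.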
(qHTS replaces the single test concentration by a dilution series.)

A short description of test [2]: qHTS assay to identify small molecule agonists of the androgen receptor (AR) signaling pathway in the presence of an antagonist - cell viability counter screen (AID 1259379). Further: nearly all actives have a fitted effect of over 25% in size. Further: potency means the concentration at half of the fitted maximal effect. The essentials: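 A CellTiter-Fluor read-out measured viability of MDA-kb2 reporter cells (MMTV promoter with AR and GR response elements). Treatment: nilutamide 3.0uM final with compounds at 15 concentrations, 16 hr, 37C, 0% CO2.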

A short description of test [3]: qHTS assay to identify small molecule antagonists of the estrogen receptor beta (ER-beta) signaling pathway - cell viability counter screen (AID 1259382). Further: series mostly up to about 92 µM; nearly all actives have a fitted effect of over 55% in size. The essentials: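 Agonist-stimulated (1nM E2) ER-beta-UAS-bla HEK293T cells are incubated with library compounds for 16 hr at 37C. Cell viability is then assessed in the reporter-assay wells by adding CellTiter-Glo and reading luminescence after 30 min.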

Test [4] addresses Estrogen receptor (Homo sapiens) (UniProt P03372). Description: qHTS assay to identify small molecule agonists of the estrogen receptor alpha (ER-alpha) signaling pathway in the presence of an antagonist (AID 1259383; calls by dose curve; further: nearly all actives have a fitted effect of over 15% in size; further: potency means the concentration at half of the fitted maximal effect; on activation: top concentration of the series differs between compounds). Put shortly: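 Using VM7Luc4E2 cells seeded 24hr before treatment, antagonist ICI-182,780 (10.0nM final) was added, followed by compounds at 15 concentrations. Plates incubated 22hr; ONE-Glo luminescence quantified reporter activity.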

The nature of test [5]: qHTS assay to identify small molecule agonists or antagonists of the thyroid stimulating hormone receptor (TSHR) signaling pathway - wild type cell line counter screen (AID 1259384; calls by dose curve). Put shortly:
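Wild-type HEK293 cells were plated 18 h at 37 C/5% CO2, pin-dosed with compound plus Ro20-1724 medium, held 30 min at room temperature, then given cAMP-d2 and anti-cAMP-cryptate; fluorescence was read after 1 h. Fifteen concentrations, triplicate.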

For test [6], the target named is Thyrotropin receptor (Homo sapiens) (UniProt P16473). Put plainly: qHTS assay to identify small molecule antagonists of the thyroid stimulating hormone receptor (TSHR) signaling pathway (AID 1259385; calls by dose curve; further: nearly all actives have a fitted effect of over 20% in size). Put shortly: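 TSHR-HEK293 cells were plated and held 18 h at 37C/5% CO2, then given compound plus Ro20-1724 and stimulated with TSH at 1.5 ng/mL final. After 30 min at room temperature, cAMP was detected with cAMP-d2/anti-cAMP-cryptate (1 h) by fluorescence.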
Thyrotropin receptor (Homo sapiens), sequence (P16473 whole entry, looked up): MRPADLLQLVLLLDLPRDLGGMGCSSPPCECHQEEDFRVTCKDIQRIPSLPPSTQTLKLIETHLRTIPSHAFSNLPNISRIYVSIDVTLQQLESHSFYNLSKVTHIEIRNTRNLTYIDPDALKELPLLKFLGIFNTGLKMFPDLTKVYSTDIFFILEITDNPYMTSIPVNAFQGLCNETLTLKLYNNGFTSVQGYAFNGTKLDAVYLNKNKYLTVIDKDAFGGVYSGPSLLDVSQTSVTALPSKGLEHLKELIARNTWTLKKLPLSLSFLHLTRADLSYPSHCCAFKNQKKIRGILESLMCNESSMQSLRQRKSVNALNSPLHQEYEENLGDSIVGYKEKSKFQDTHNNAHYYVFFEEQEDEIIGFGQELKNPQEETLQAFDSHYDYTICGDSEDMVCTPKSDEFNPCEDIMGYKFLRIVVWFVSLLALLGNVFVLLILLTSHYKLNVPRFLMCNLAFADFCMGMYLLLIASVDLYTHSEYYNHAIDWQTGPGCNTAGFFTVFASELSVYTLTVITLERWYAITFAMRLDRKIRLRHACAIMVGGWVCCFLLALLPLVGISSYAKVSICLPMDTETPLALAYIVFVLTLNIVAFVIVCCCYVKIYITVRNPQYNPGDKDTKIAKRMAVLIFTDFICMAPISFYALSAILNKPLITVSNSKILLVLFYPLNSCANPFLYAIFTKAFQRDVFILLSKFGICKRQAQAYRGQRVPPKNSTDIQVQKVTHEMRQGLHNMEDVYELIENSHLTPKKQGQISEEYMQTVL

Test [7] is described as follows: qHTS assay to identify small molecule agonists of the estrogen receptor alpha (ER-alpha) signaling pathway in the presence of an antagonist - cell viability counter screen (AID 1259386).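 Further: cells exposed to compounds for 22 h at 37 °C before the viability read; nearly all actives have a fitted effect of over 30% in size.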 Further: potency means the concentration at half of the fitted maximal effect. Put shortly:
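ICI-182,780 at 10.0nM final accompanies the compound titration (15 concentrations, 22hr, 37C) on VM7Luc4E2 cells. The CellTiter-Fluor fluorescence readout runs in the same wells as the luciferase assay.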

Test [8] has as its target Progesterone receptor (Homo sapiens) (UniProt P06401). Description: qHTS assay to identify small molecule agonists of the progesterone receptor (PR) signaling pathway (AID 1346784; calls by dose curve; further: nearly all actives have a fitted effect of over 30% in size). The essentials:
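Cells (PR-UAS-bla HEK 293T, GripTite) were plated in assay medium containing 2% charcoal-stripped FBS and incubated 6 hr. Test compounds in DMSO were added for 16 hr at 37C. FRET substrate was then loaded for 2 hr at room temperature before fluorescence reading.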

Test [9] in a line: qHTS assay to identify small molecule antagonists of the progesterone receptor (PR) signaling pathway - cell viability counter screen (AID 1346798). Further: series mostly up to about 92 µM; nearly all actives have a fitted effect of over 50% in size. The essentials: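 Counter screen for cytotoxicity: viability of PR-UAS-bla HEK293T cells was measured with CellTiter-Glo luminescence following 16 hr compound exposure in the presence of R5020.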
Test [10] can be described thus: qHTS assay to identify small molecule agonists of the progesterone receptor (PR) signaling pathway - cell viability counter screen (AID 1346799; calls by dose curve; further: nearly all actives have a fitted effect of over 45% in size). The essentials:
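Cells (PR-UAS-bla HEK293T) are plated at 3,000/well in 2% charcoal-stripped FBS medium, rested 6 hr, dosed and incubated 16 hr at 37C. CellTiter-Glo is then added and luminescence measured after 30 min at room temperature.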

Test [11] in a line: qHTS assay to identify small molecule antagonists of the TGF-beta/Smad signaling pathway - cell viability counter screen (AID 1346824). Further: nearly all actives have a fitted effect of over 50% in size. The essentials: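 SBE-bla HEK 293T cells were plated overnight at 37 C, then given compounds in DMSO plus TGF-beta1 (added as 0.25 ng/mL solution) for 5 hr. After the bla read, CellTiter-Glo was added to the same wells and luminescence read after 30 min at room temperature.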

The nature of test [12]: qHTS assay to identify small molecule agonists of the TGF-beta/Smad signaling pathway - cell viability counter screen (AID 1346829). Further: top concentration of the series differs between compounds; nearly all actives have a fitted effect of over 45% in size. Put shortly:
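SBE-bla HEK 293T cells plated overnight, compound exposure 5 hr at 37 C. Viability read in the same wells by CellTiter-Glo luminescence after 30 min at room temperature, following the beta-lactamase read.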

Test [13] can be described thus: qHTS assay to identify small molecule agonists of the TGF-beta/Smad signaling pathway (AID 1346859; active means well fitted activation curve with a large enough effect in the signal ratio in the repeat runs, not every such curve was filed as active; the % refers to the signal ratio; further: series mostly up to about 77 µM). The essentials:
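Reporter line: HEK 293T with stably integrated SBE-controlled beta-lactamase. Compound exposure lasts 5 hr at 37 C and 5% CO2; substrate loading follows for 2 hr at room temperature, with emission read at 460 and 530 nm.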

The target in test [14] is Progesterone receptor (Homo sapiens) (UniProt P06401). Put plainly: qHTS assay to identify small molecule antagonists of the progesterone receptor (PR) signaling pathway (AID 1346795; active means well fitted inhibition curve with a large enough effect in the signal ratio in the repeat runs, not every such curve was filed as active; the % refers to the signal ratio; further: potency means the concentration at half of the fitted maximal effect). Put shortly: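 Antagonist mode: compounds tested against 1 nM (final) promegestone stimulation in HEK293T cells expressing PR-UAS-bla reporter, 16 hr at 37C, 5% CO2; beta-lactamase activity detected via B/G FRET substrate after 2 hr at room temperature.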
Progesterone receptor (Homo sapiens), sequence (P06401 whole entry, looked up): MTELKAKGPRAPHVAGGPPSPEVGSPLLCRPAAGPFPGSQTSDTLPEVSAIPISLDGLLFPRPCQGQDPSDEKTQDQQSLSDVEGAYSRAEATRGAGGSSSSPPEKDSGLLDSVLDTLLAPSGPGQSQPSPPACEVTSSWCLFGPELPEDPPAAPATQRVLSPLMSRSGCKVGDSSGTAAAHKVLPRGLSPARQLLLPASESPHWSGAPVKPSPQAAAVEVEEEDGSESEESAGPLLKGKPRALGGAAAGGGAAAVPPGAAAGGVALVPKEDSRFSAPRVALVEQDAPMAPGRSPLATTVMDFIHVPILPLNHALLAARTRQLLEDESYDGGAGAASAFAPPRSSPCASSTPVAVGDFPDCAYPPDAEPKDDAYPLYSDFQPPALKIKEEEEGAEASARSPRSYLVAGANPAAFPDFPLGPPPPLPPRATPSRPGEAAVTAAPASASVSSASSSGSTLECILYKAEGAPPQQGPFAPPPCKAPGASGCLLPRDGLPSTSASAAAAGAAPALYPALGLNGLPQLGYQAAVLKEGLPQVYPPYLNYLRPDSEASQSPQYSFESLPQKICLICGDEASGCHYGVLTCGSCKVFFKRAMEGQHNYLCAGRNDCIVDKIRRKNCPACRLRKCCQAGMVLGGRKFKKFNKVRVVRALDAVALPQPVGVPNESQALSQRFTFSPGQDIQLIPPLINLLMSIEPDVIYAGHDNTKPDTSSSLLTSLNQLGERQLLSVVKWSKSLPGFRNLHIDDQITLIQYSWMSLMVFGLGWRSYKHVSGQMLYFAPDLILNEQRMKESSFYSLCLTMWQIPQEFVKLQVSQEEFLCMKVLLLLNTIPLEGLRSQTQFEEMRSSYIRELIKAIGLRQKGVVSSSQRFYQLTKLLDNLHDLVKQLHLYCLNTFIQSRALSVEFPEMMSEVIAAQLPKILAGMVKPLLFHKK

In test [15] the target is Estrogen receptor beta (Homo sapiens) (UniProt Q92731). Description: qHTS assay to identify small molecule agonists of the estrogen receptor beta (ER-beta) signaling pathway (AID 1259377; active means well fitted activation curve with a large enough effect in the signal ratio in the repeat runs, not every such curve was filed as active; the % refers to the signal ratio). Put shortly:
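Agonist mode cell assay in GripTite HEK293T cells expressing an ER-beta fusion that drives beta-lactamase from an Upstream Activator Sequence; 16 hr compound exposure at 37C, then 2 h LiveBLAzer B/G FRET substrate at room temperature, fluorescence read-out.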

The target is the same in test [16]. Description: qHTS assay to identify small molecule antagonists of the estrogen receptor beta (ER-beta) signaling pathway (AID 1259378; active means well fitted inhibition curve with a large enough effect in the signal ratio in the repeat runs, not every such curve was filed as active; the % refers to the signal ratio; further: potency means the concentration at half of the fitted maximal effect). Put shortly: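 ER-beta-UAS-bla HEK293T (GripTite) cells in 2% charcoal-stripped FBS medium were preincubated 6 hr at 37C, dosed with compound, then stimulated with 1 nM E2 (final) for 16 hr; beta-lactamase reporter read by B/G FRET fluorescence after 2 hr substrate loading.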

A short description of test [17]: qHTS assay to identify small molecule agonists of the estrogen receptor beta (ER-beta) signaling pathway - cell viability counter screen (AID 1259380). Further: nearly all actives have a fitted effect of over 30% in size. Put shortly: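 Cells used were ER-beta-UAS-bla HEK293T in medium with 2% charcoal-stripped FBS. They were treated for 16 hr at 37C. Viability came from CellTiter-Glo luminescence.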
Test [18] has as its target Thyrotropin-releasing hormone receptor (Homo sapiens) (UniProt P34981). Description: qHTS assay to identify small molecule antagonists of the thyrotropin-releasing hormone receptor (TRHR) signaling pathway (AID 1346877; active means well fitted inhibition curve with a large enough effect in the repeat runs, not every such curve was filed as active; further: series mostly up to about 51 µM). Put shortly: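 Screening used HEK293 cells engineered with TRHR, with a brief 5 min room-temperature compound exposure preceding addition of TRH to 1 nM. The read-out was kinetic calcium-dye fluorescence, concentration-response from 15 doses in triplicate.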

The target of test [19] is Androgen receptor (Homo sapiens) (UniProt P10275). Description: qHTS assay to identify small molecule agonists of the androgen receptor (AR) signaling pathway in the presence of an antagonist (AID 1259381; calls by dose curve; further: nearly all actives have a fitted effect of over 15% in size). The essentials: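 Using human MDA-kb2 cells with an MMTV promoter–luciferase construct (AR and GR response elements), agonist activity is scored under 3.0uM nilutamide (final) co-treatment; 16hr incubation, 37C, luminescence readout via ONE-Glo.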
Androgen receptor (Homo sapiens), sequence (P10275 whole entry, looked up): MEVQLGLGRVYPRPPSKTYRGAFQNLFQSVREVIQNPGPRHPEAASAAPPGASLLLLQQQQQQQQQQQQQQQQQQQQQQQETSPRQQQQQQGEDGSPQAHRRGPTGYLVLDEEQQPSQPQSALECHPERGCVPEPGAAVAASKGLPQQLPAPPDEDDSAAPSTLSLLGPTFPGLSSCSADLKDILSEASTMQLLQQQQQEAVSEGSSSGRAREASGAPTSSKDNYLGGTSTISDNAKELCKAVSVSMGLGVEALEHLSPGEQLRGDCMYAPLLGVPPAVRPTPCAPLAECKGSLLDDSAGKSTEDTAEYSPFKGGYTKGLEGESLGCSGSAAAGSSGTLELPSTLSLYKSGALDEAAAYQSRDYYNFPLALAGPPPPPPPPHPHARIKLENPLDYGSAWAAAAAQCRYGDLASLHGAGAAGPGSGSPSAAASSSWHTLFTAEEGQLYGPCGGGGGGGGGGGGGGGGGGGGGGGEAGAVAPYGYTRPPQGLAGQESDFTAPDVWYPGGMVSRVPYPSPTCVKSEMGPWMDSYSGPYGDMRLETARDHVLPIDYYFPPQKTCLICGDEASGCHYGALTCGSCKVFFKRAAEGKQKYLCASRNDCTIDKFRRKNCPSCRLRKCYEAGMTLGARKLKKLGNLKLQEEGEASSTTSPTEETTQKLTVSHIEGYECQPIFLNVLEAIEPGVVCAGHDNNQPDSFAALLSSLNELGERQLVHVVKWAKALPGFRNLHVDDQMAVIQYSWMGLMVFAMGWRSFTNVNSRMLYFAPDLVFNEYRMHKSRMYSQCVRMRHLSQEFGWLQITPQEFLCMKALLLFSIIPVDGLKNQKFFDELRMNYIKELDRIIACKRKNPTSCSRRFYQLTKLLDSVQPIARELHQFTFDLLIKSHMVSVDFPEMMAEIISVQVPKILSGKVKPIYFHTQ

Test [20] addresses Thyrotropin-releasing hormone receptor (Homo sapiens) (UniProt P34981). Description: qHTS assay to identify small molecule agonists of the thyrotropin-releasing hormone receptor (TRHR) signaling pathway (AID 1346891; calls by dose curve;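 further: HEK293 cells expressing TRHR with calcium dye readout; series mostly up to about 58 µM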). The essentials:
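Cells: TRHR-Hek293, seeded and incubated 18 h. Dye loading: 2 h at 37 °C. Compound added from DMSO stock by pin tool. Read-out: kinetic calcium fluorescence over 3 min.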

Records with an inconclusive call do not appear. Active and inactive are the calls of the source. Unless noted, the call rests on the fitted dose curve; in most records, active means well fitted curve in the direction sought with a large enough effect in the repeat runs; inconclusive means weak or mixed curves; inactive means no such curve, though single readings can be large; an effect the other way counts as inactive or inconclusive.

Estrogen receptor (Homo sapiens), sequence (P03372 whole entry, looked up): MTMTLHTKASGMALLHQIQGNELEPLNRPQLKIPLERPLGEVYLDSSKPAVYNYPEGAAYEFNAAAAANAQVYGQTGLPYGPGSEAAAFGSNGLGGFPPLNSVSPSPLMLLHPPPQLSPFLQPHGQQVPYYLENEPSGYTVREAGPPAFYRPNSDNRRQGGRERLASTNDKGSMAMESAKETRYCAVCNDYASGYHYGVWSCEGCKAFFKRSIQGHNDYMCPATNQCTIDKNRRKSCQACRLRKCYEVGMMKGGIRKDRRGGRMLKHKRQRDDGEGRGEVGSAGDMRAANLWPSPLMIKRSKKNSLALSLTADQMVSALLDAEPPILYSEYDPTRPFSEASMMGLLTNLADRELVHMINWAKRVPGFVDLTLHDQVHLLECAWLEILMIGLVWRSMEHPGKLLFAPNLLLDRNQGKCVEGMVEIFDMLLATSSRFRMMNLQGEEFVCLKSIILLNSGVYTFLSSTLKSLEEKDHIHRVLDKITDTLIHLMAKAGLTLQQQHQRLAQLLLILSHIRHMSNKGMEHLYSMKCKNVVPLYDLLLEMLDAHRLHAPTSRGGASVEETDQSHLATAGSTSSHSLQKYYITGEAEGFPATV
Estrogen receptor beta (Homo sapiens), sequence (Q92731 whole entry, looked up, the tested form may be a part): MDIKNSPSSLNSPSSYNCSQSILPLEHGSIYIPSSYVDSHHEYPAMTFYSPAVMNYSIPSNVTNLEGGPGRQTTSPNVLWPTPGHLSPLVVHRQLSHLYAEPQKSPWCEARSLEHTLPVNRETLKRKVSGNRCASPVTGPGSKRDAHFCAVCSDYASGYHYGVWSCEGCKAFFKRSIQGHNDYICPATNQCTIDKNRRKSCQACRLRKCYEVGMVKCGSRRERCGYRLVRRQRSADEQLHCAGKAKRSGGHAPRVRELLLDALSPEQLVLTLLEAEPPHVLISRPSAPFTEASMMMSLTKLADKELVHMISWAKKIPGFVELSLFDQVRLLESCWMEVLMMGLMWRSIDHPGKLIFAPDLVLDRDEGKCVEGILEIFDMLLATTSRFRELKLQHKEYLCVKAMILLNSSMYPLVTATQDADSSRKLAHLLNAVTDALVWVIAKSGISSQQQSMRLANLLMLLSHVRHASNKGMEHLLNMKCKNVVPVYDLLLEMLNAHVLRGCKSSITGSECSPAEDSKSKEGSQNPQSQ
Thyrotropin-releasing hormone receptor (Homo sapiens), sequence (P34981 whole entry, looked up): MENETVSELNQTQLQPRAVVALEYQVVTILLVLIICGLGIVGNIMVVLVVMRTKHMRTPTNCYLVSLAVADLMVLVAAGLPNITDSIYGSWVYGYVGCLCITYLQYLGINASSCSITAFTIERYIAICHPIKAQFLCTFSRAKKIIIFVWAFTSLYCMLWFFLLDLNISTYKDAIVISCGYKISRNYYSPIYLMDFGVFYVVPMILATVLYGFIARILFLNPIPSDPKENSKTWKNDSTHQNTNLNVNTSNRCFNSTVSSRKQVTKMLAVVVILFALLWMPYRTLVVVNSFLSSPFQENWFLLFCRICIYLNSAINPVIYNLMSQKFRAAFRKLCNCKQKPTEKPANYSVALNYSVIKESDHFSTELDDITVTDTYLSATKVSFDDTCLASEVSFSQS

Take `CCC(C)(C)C1CCC(O)CC1` (stereo unspecified): the Potency entry in test [1], in test [2], in test [3], in test [4], in [6] and in test [7] was “inactive” each time. The Potency entry in test [8], in test [9] and in test [10] was “inactive” in each case. Moreover, the molecule was called inactive in test [5], in [11], in [12] and in [13].
For the molecule `CC(C)C(OC(=O)c1ccccc1)C(C)(C)COC(=O)c1ccccc1` (stereo unspecified), the Potency entry in [1], in test [2], in test [3], in [6], in test [7] and in test [8] was “inactive” throughout. The Potency in test [14] is 19.3 µM (active). For the same molecule, the molecule was classed as inactive in test [11], in test [12] and in test [13].
For `CC(C)(C)C(=O)O`, the Potency entry in test [15], in [16], in test [2], in test [17], in test [3] and in [6] was “inactive” throughout. The Potency result in test [7], in test [8], in [14] and in test [10] was “inactive” throughout. The molecule was classed as inactive in test [5], in test [11], in test [12], in test [13] and in [18].
Consider `Cc1cc(O)c2c(O)c3c(O)cccc3cc2c1`, for which the Potency result in test [1], in [17], in test [19], in test [3], in [6] and in test [7] was “inactive” throughout. In addition, the Potency result in [8], in test [14], in test [9] and in test [20] was “inactive” throughout. Further, the outcome in [11], in test [12], in test [13] and in test [18] was inactive.
As to `Cc1ccc(S(=O)(=O)NC2CCCCC2)cc1`, the Potency result in test [15], in test [16], in test [2], in [17], in test [3] and in test [4] was “inactive” each time. The Potency entry in test [6] and in [8] was “inactive” in each case. For the same molecule, the result in [5], in [11], in test [12], in test [13] and in [18] was inactive. In test [14], the Potency was 27.1 µM (active).
With `CC(C)OCC1CO1` (stereo unspecified), the Potency entry in test [15], in test [16], in [2], in test [17], in test [3] and in test [4] was “inactive” throughout. Also, the Potency entry in [8] and in [20] was “inactive” in each case. For the same molecule, the call in test [11], in [12], in test [13] and in test [18] was inactive.
Turning to `CCOC(=O)N1CCC(n2c(=O)[nH]c3cc(Cl)ccc32)CC1`, the Potency result in test [15], in test [17], in [19], in [3], in test [4] and in test [6] was “inactive” throughout. Besides, the Potency entry in test [8] and in [20] was “inactive” throughout. For the same molecule, the Potency is 29.8 µM (active) in test [2] and 23.7 µM (active) in test [7]. Moreover, the outcome in test [5], in test [11], in [12], in [13] and in test [18] was inactive.
For `CC(COc1ccc(C(C)(C)C)cc1)OS(=O)OCCCl` (stereo unspecified), the Potency in [1] is 1.94 µM (active). Besides, the Potency entry in [3], in test [4], in test [7] and in test [20] was “inactive” each time. The molecule was classed as inactive in test [5], in test [11], in test [12], in test [13] and in test [18].
For `CC(=O)Oc1ccc(C(=C2CCCCC2)c2ccc(OC(C)=O)cc2)cc1`, the Potency result in [15], in test [2], in test [3], in [6], in test [7] and in test [8] was “inactive” each time. In addition, in test [10], the Potency entry was “inactive”. Further, the results for the Potency in [16], in [4] and in test [14] were 0.0106 µM (active), 2.37 µM (active) and 13.3 µM (active), respectively. In addition, the molecule was called inactive in [5], in test [11], in test [12] and in [13].
In the case of `CCc1cccc(N(C)C(N)=Nc2cccc3ccccc23)c1`, the Potency entry in test [15], in [16], in test [2], in test [19], in test [3] and in test [7] was “inactive” throughout. The Potency result in test [8], in test [14], in test [9] and in test [10] was “inactive” in each case. In addition, the call in test [5], in [11], in test [12] and in [13] was inactive.
